According to PubChem BioAssay AID652067 (The Scripps Research Institute Molecular Screening Center, 2013):
Hit rate of the full screen: of about 370,000 compounds, about 5,400 (1.5%) were called active. This is one part of a sample in which actives are shown more often than they occur.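 Rule for the calls: active = activation above the mean of all tested compounds plus 3 SD (cut at about 5.5% in these data); inactive = the rest.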

test system: DAF-12 nuclear receptor (Haemonchus contortus); test: hcDAF-12 driven luciferase reporter activation – cell-based, luminescence, HEK293, lit1-tk-luc reporter, primary screen (AID 652067); details: HEK293 hcDAF-12 lit1-tk-luc reporter, at 6.8 µM, hits give high values, 0% DMSO, 100% Δ7-dafachronic acid;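 note: 100% = response to 3 µM Δ7-dafachronic acid high control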

Structure (SMILES) | activation
S=c1[nH]c2ccccc2c2ccccc12 | 0.24% (inactive)
COc1cccc(-c2nnc(SCCOc3ccc4c(C)cc(=O)oc4c3)o2)c1 | 0.05% (inactive)
O=C(Nn1c(-c2ccc(Cl)cc2)nc2ccccc2c1=O)c1cccnc1Cl | 0.57% (inactive)
Cc1ccsc1C(=O)NC1CCCCC1C (stereo not drawn) | -1.43% (inactive)
CCOC(=O)Cn1c2c(n(-c3ccc(F)cc3)c1=O)C=C(c1ccccc1)[C@@H](C)C(C(=O)N(C)C1CCCCC1)=C2 | -0.1% (inactive)
O=C(CSc1nnc(-c2ccccn2)n1-c1ccc(Cl)cc1)Nc1ccccc1-c1ccccc1 | -4.12% (inactive)
Cc1cccc(-n2c(O)c(C=Nc3ccccc3N)c(=O)[nH]c2=O)c1 | 6.08% (active)
COCCNC(=O)c1ccccc1-c1nc(-c2ccccc2Cl)no1 | 2.6% (inactive)
COc1cc(Cl)ccc1OCc1cc(C(=O)N2CC[C@@H]3CCCC[C@H]3C2)no1 | 1.66% (inactive)
Cc1cc(C)c2nc(N3CCC(C(=O)NCCN4CCOCC4)CC3)sc2c1 | 1.35% (inactive)
Cc1[nH]c2ccccc2c1CC(=O)Nc1ccc(Nc2cccnc2)c(-c2cccc(Cl)c2)c1 | 1.03% (inactive)
COc1cccc(CNC(=O)C2CCCN(c3nc4ccccc4o3)C2)c1OC (stereo not drawn) | -1.83% (inactive)
Cc1nc2ccc(C(=O)N3CCN(C(=O)C(C)(C)C)CC3)cc2n1C1CCCC1 | -2.87% (inactive)
CCOC(=O)c1ccccc1NC(=S)N1CCC(C(N)=O)CC1 | -0.3% (inactive)
Cc1ccccc1NC(=O)N1CCCC1C(=O)NCc1ccccc1 (stereo not drawn) | 0.56% (inactive)
Cc1c(NC(=S)NCc2ccc(F)cc2)cccc1[N+](=O)[O-] | -2.35% (inactive)
COc1ccc(NC(=O)c2c(C)oc3c2CCCC3)cc1 | 1.98% (inactive)
CCOC(=O)C1=C(C)NC2=C(C(=O)CC(C)(C)C2)C1c1ccc2c(c1)OCO2 (stereo not drawn) | -1.34% (inactive)
O=C(CSc1nc2ccccc2nc1N1CCCCC1)N1CCN(S(=O)(=O)c2cccc([N+](=O)[O-])c2)CC1 | -0.06% (inactive)
C[C@@H](CN1C2=NC[C@@H](Cc3ccccc3)N2C[C@H]1Cc1ccc(O)cc1)NC(=O)CCC1CCCCC1 | -1.42% (inactive)
CC(=O)Nc1ccc(C(=O)CSc2nc3ccc(C)cc3[nH]2)cc1 | 4.98% (inactive)
CC(=O)Nc1cccc(C(=O)OCC(=O)c2ccc3c(c2)OCO3)c1 | 8.29% (active)
CCCOc1ccc(Oc2c(Cl)cnn(Cc3cccc4ccccc34)c2=O)cc1 | 0.08% (inactive)
CCC1CCc2c(sc(NC(C)=O)c2C#N)C1 (stereo not drawn) | -0.54% (inactive)

Structure (SMILES) | activation
CC1CC(C)CN(C/C=C/c2ccccc2[N+](=O)[O-])C1 (stereo not drawn) | 6% (active)
COC(=O)Nc1nc2ccc(C(=O)C3CC3)cc2[nH]1 | 0.63% (inactive)
O=C(OC12CCCN(C1)/C(=C/c1cccnc1)C2)C1CCCC1 (stereo not drawn) | -3.57% (inactive)
CCOC(=O)[C@]12CCCC3=C1N(CCC3)C(=O)[C@@H](CC(=O)NCc1cccs1)C2 | -2.04% (inactive)
Cc1ccc(-n2cc3ccc([N+](=O)[O-])cc3n2)cc1 | 9.08% (active)
COc1cccc(-c2cc3nc(NCCOc4ccccc4Cl)n(C)c(=O)c3s2)c1 | -0.41% (inactive)
COc1ccc(C(=O)COC(=O)c2ccc3ccccc3n2)cc1 | 0.42% (inactive)
O=C(Nc1nc2ccc(Cl)cc2s1)c1cc(-c2ccc(Cl)cc2)nc2ccccc12 | 4.5% (inactive)
COc1ccc(C(C)(O)c2nc(-c3cc(F)cc(F)c3)cs2)cc1 (stereo not drawn) | -1.58% (inactive)
COc1ccc(C(=O)C[n+]2ccc(N)c(C)c2C)cc1 | -1.41% (inactive)
CC(C)C(=O)Nc1ccc2c(c1)oc1ccccc12 | 6.7% (active)
COc1ccc(-c2cc3ncccc3cn2)cc1 | 7.99% (active)
COc1cccc(-c2cc(CNC(=O)[C@@H](Cc3ccccc3)NC(=O)[C@H]3O[C@@H](n4cnc(C(N)=O)n4)[C@H](O)[C@@H]3O)no2)c1 | -1.75% (inactive)
COc1cc(NC(=O)C2CCCN(S(=O)(=O)c3ccc(C(C)(C)C)cc3)C2)cc(OC)c1 (stereo not drawn) | -1.6% (inactive)
Oc1ccccc1-c1cc(-c2ccc(Cl)cc2)n[nH]1 | 20.9% (active)
COc1ccc(CN2C/C(=C/c3ccccc3)N3C(=O)C[C@@H](c4ccccc4)N=C23)c(OC)c1 | -1.56% (inactive)
COc1ccc(-c2cc(-c3nnc(SCC(=O)Nc4cccc5ccccc45)n3N)[nH]n2)cc1 | 0.47% (inactive)
COc1cccc(-n2nc(C(=O)N3CCN(Cc4ccccc4)CC3)c3ccccc3c2=O)c1 | -2.27% (inactive)
COc1cc(OC)cc(-c2cc3ccc(F)cc3cn2)c1 | 3.13% (inactive)
O=C1CCC2(CCC(c3ccc(Cl)cc3)CC2)N1CCO (stereo not drawn) | 0.94% (inactive)
CCOc1ccc(OCc2ccc(C(=O)Nc3cccc(C)n3)o2)cc1 | -1.6% (inactive)
Cc1csc(SCC(=O)Nc2ccc(C)c(S(=O)(=O)N(C)C)c2)n1 | -0.11% (inactive)
CN(C)CCNC(=O)c1ccc(-c2cn3c(-c4ccc(Oc5ccccc5)cc4)cnc3cn2)cc1 | -0.28% (inactive)
O=C(NCc1ccccc1)[C@@H]1CCCN1C(=O)[C@@H](NS(=O)(=O)c1ccc(F)cc1F)C1CCCCC1 | -1.11% (inactive)

Structure (SMILES) | activation
CC1CCN(c2ccc(C(=O)O)cc2NS(=O)(=O)c2ccc(Br)s2)CC1 | 0.68% (inactive)
Cn1c(=N)n(CC(O)c2ccccc2)c2ccccc21 (stereo not drawn) | 6.33% (active)
OC(c1ccccc1)c1nc(-c2cnc3ccccc3c2)cs1 (stereo not drawn) | 7.43% (active)
CSc1ccc(C=Nn2c(-c3ccc(F)cc3)n[nH]c2=S)cc1 | -0.55% (inactive)
COC(=O)[C@]12C[C@H](CC(=O)NCCCCc3ccccc3)C(=O)N(Cc3ccc4c(c3)OCO4)C1=C[C@H](C(C)(C)C)O[C@@H]2C | 2.01% (inactive)
CC(C)(C)c1ccc(CSc2nnc(-c3cccs3)o2)cc1 | 1.61% (inactive)
COc1cccc(C2c3[nH]c4ccccc4c3CCN2Cc2cccc(C)n2)c1 (stereo not drawn) | 3.77% (inactive)
COc1ccccc1CCNC(=O)C1CCN(c2nc(C)cc(C)n2)CC1 | -0.5% (inactive)
Cc1noc(C)c1/C=N/Nc1ccc2ccccc2n1 | 7.4% (active)
O=C(Nc1ccccc1N1CCN(C(=O)c2ccccc2)CC1)c1ccco1 | -1.91% (inactive)
O=[N+]([O-])c1ccc2nc(-c3ccccn3)[nH]c2c1 | 5.76% (active)
COc1cccc(C(=O)Nc2cc3c(cc2Br)OCCCO3)c1 | 3.75% (inactive)
O=C(NCc1ccco1)C1CCCN1S(=O)(=O)c1ccccc1C(F)(F)F (stereo not drawn) | -2.37% (inactive)
CCOCCCNC(=O)C(NC(=O)Cc1c[nH]c2ccccc12)c1ccc(OC)cc1 (stereo not drawn) | 5.82% (active)
Cc1ccc(NN=Nc2nc3c([nH]2)c(=O)n(C)c(=O)n3C)cc1 | 9.25% (active)
Cc1ccc(OC(=O)c2c(C)nn(-c3ccccc3)c2C)cc1 | 5.72% (active)
CC(C)(C)NC(=O)C(c1ccncc1)N(C(=O)CNC(=O)c1ccco1)c1ccc2c(c1)OCO2 (stereo not drawn) | 6.8% (active)
O=C(CSc1nc2ccccc2s1)NN=Cc1ccc(O)cc1O | -0.04% (inactive)
Cc1ccc2cccc(OCCCOc3ccccc3CO)c2n1 | -0.62% (inactive)
CC(C)CNc1cccc2c1S(=O)(=O)N(Cc1cn(Cc3ccccc3C(F)(F)F)nn1)Cc1ccccc1O2 | -1.42% (inactive)
CC(=O)C1=C(C)N(Cc2ccc(Cl)cc2)C(=S)NC1c1ccc(F)cc1 (stereo not drawn) | 0.56% (inactive)
CCOC(=O)c1ccccc1NC(=O)c1c(N)n(C)c(=O)[nH]c1=O | -0.79% (inactive)
COC(=O)[C@]12C[C@H](CC(=O)NCCc3ccccc3OC)C(=O)N(Cc3ccccc3)C1=C[C@H](C(C)C)O[C@@H]2C1CC1 | -0.81% (inactive)
CCn1c(Cc2ccc(OC)cc2)nnc1SCC(=O)Nc1ccc(N2CCOCC2)cc1 | 0.15% (inactive)

Structure (SMILES) | activation
CCOC(=O)[C@]12CCCC=C1N(CCCOC)C(=O)[C@@H]2CC(=O)N1CCOCC1 | -0.67% (inactive)
Cc1cc(=O)oc(C)c1C(=O)NCCN(C)Cc1ccccc1 | -0.39% (inactive)
Cc1ccc(NC(=O)c2cnc(SCC(=O)NCC3CCCO3)n(C)c2=O)cc1 (stereo not drawn) | 5.83% (active)
Cc1ccc(N(C(=O)CNC(=O)c2ccco2)C(C(=O)NC2CCCC2)c2ccncc2)cc1 (stereo not drawn) | 0.7% (inactive)
COC(=O)c1ccc(/C=N/NC(=O)C(=O)N2CCCCCC2)cc1 | -0.19% (inactive)
COc1ccc(-n2c(COc3ccc(C)cc3)nnc2SCC(=O)Nc2ccc(Oc3ccccc3)cc2)cc1 | -2.93% (inactive)
Nc1ccc2nn(-c3ccc(Cl)cc3)nc2c1 | 12.2% (active)
Cc1ccc(C2=CCN(C)C(=O)N2c2ccc(Cl)cc2)cc1 | -0.28% (inactive)
Cc1cccc(Nc2nnc(SCC(=O)c3c(N)n(C4CC4)c(=O)[nH]c3=O)s2)c1C | -1.19% (inactive)
CCCCn1c(N)c(N(CC(C)C)C(=O)c2cccc(S(=O)(=O)N3CCN(C(C)=O)CC3)c2)c(=O)[nH]c1=O | -1.13% (inactive)
COc1ccc(C(=O)O/N=C(\N)c2ccccn2)cc1[N+](=O)[O-] | 6.36% (active)
COc1ccccc1OCC(=O)O/N=C(\N)c1ccccn1 | 7.16% (active)
CCOc1ccc(NC(=O)CCS(=O)(=O)c2ccc3c(c2)CCCN3C(=O)CC)cc1 | -1.11% (inactive)
COCC(=O)N[C@@H]1C[C@@H]2O[C@@H](CO)CC[C@@H]2O[C@@H]1CCc1ccc(-c2ccccc2)cc1 | -2.01% (inactive)
O=C(NC(Cc1ccccc1)C(=O)O)/C(=C\c1ccccc1)NC(=O)c1ccco1 (stereo not drawn) | -0.54% (inactive)
O=S(=O)(c1ccc2c(c1)OCCCO2)N1CCN(S(=O)(=O)c2c(F)cccc2F)CC1 | -1.98% (inactive)
O=C(NCc1ccco1)C1CCCN(S(=O)(=O)c2ccc(Cl)s2)C1 (stereo not drawn) | -2.39% (inactive)
O=C(c1c[nH]c2ccccc12)N1CCC(Oc2cccnc2)CC1 | 1.45% (inactive)
COc1cccc(OC)c1C(=O)N1CCN(Cc2cccnc2)CC1 | -1.19% (inactive)
O=C(CSc1nnnn1C1CCCC1)Nc1ccc2c(c1)OCCO2 | 1.27% (inactive)
O=C(NCc1ccco1)/C(=C/c1ccco1)NC(=O)c1ccccc1 | -0.96% (inactive)
